Screening data (PubChem BioAssay)
A selection: hits, their analogues and other compounds. The true share with any hit is near 19%.
HT1080-NT tox = kills 2HG-producing HT-1080-NT fibrosarcoma cells | 360,000 compounds, 1.6% hits | Potency, µM (top dose mostly 46.1 µM), most hits filed as cytotoxic | HT-1080-NT fibrosarcoma viability, CellTiter-Glo ATP luminescence, 48 h;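 further: NT is the 2HG producing partner of a matched IDH1 knockdown line; nearly all actives have a fitted effect of over 55% in size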
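HT-1080-NT; 750 cells/well; 5% FBS RPMI; 48 h compound, 37 degrees C; CellTiter-Glo luminescence; curve fitting and curve-class assignment.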
uPA generation = blocks generation of uPA at the cell surface | Potency, µM (series often up to 38.3 µM), most hits filed as inhibitors | cell surface uPA generation assay, qHTS | 330,000 compounds, 0.31% hits; active means well fitted inhibition curve with a large enough effect; inconclusive means small, poorly fitted or top-dose-only effect; inactive means no such curve, though single readings can be large or run the other way; tested in mouse RAW 264.7 cells; further: nearly all actives have a fitted effect of over 55% in size
HT1080 IDH1KD tx = kills HT-1080 cells with IDH1 knockdown. HT-1080 IDH1 knockdown viability, ATP luminescence, 48 h. Potency, µM (titrated, usually from 46.1 µM), usual class: cytotoxic. 360,000 compounds, 2% hits
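HT-1080-IDH1KD cells (IDH1 knocked down), 750/well in RPMI with 5% FBS, treated with compound 48 h at 37 degrees C. Viability by CellTiter-Glo luminescence, normalised to DMSO and no-cell wells; concentration-response curves classed.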
TDP1 cell CPT = DT40-hTDP1 cell growth loss with CPT; 420,000 compounds, 12% hits; Potency, µM (doses to about 46.2 µM), hits mostly inhibitors; chicken DT40 Tdp1-/-;hTDP1 cells + 20 nM CPT, ATP luminescence, 48 h; AID 686979; further: nearly all actives have a fitted effect of over 55% in size
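Chicken DT40 Tdp1-/- cells stably complemented with human TDP1 were seeded at 400 cells/well in medium containing 20 nM camptothecin, exposed to pin-transferred compounds, and grown at 37 °C for at least 48 hr. Viability was read as ATP luminescence.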
TDP1 cell noCPT = qHTS for Inhibitors of human tyrosyl-DNA phosphodiesterase 1 (TDP1): qHTS in cells in absence of CPT | DT40 Tdp1-/- hTDP1 cells, no CPT, ATP luminescence, 48 h | Potency, µM (top dose mostly 46.2 µM), most hits filed as inhibitors | 420,000 compounds, 15% hits | AID 686978, 2013; further: nearly all actives have a fitted effect of over 55% in size
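Growth of hTDP1-complemented DT40 Tdp1-knockout cells is measured by ATP luminescence after at least 48 hr compound exposure at 37 °C, with DMSO substituting for the 20 nM CPT used in the parallel screen.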
IL1B secr inh = blocks inflammasome-driven IL-1 beta release; 360,000 compounds, 4.7% hits; activity change, % at 57.5 µM; THP-1 LPS/ATP IL-1B secretion, AlphaLISA, 16 h; stronger effect = lower value; in the data active means activity change below about -50%; inconclusive means mostly about -30% to -49%
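Secreted IL-1B measured by AlphaLISA bead assay after 16 h compound exposure of THP-1 cells; compounds (final up to 57.5 uM) added 1 h before LPS (250 ng/mL) and ATP (1.25 mM) stimulation; lower signal means less secretion.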
Numbers stand for hits; – = inactive; ? = inconclusive; · = no result given; [ ] = dose if it differs, or a comment. Unless noted, the call rests on the fitted dose curve; in most records, active means well fitted curve in the direction sought with a large enough effect; inconclusive means small, poorly fitted or top-dose-only effect, or another doubt; inactive means no such curve, though single readings can be large; an effect the other way counts as inactive or inconclusive.

SMILES	HT1080-NT tox	uPA generation	HT1080 IDH1KD tx	TDP1 cell CPT	TDP1 cell noCPT	IL1B secr inh
CC(C)(C)c1ccc(OCC(=O)Nc2cccc(S(=O)(=O)NC3=NCCCCC3)c2)cc1	–	?	–	?	–	–
C[C@@H]1CN([C@H](C)CO)C(=O)CCCn2nncc2CO[C@@H]1CN(C)C(=O)C1CC1	–	·	–	–	–	–
Cc1cc(Br)ccc1NC(=O)CN(C)C(=O)CSC(=S)N1CCCC1	–	–	–	–	?	–
COc1cc2ccccc2cc1C(=O)N1CCN(C(C)=O)CC1	–	–	–	–	–	–
O=C(C[n+]1cccc(CNC(=O)c2ccc(OC(F)F)cc2)c1)c1ccccc1	–	–	–	–	–	-91
CN(C)C(CNc1ncnc2sc3c(c12)CCCCC3)c1ccco1 (stereo not drawn)	–	–	–	?	18.4µM	-51.4
C[C@@H]1CCCCO[C@@H](CN(C)S(=O)(=O)c2ccc(Cl)cc2)[C@@H](C)CN([C@H](C)CO)C(=O)c2cc(N(C)C)ccc2O1	–	·	–	–	–	–
Cc1ccccc1NC(=S)NC(=O)/C=C/c1ccco1	–	–	–	–	–	–
O=S(=O)(c1ccc(S(=O)(=O)N(Cc2ccccc2)Cc2ccco2)cc1)N1CCCC1	–	·	–	15µM	?	–
O=S(=O)(c1c(Cl)cc(Br)cc1Cl)N1CCN(C(=S)NC2CC2)CC1	–	–	–	?	?	-84.6
CN(C)CCCN(C(=O)CCc1ccccc1)c1nc2ccc(Br)cc2s1	18µM	–	?	?	23µM	-102
COc1ccc(N(C(=O)Cn2nnc(-c3ccc(F)cc3)n2)C(C)C(=O)NC2CCCC2)cc1 (stereo not drawn)	–	–	–	?	?	–
O=C(Cc1ccc(NC(=O)C2CCN(C(=O)C3CCCC3)CC2)cc1)Nc1cccc(C(=O)N2CCCCC2)c1	–	–	–	–	–	–
Cc1ccc(-c2nc3ccccc3s2)cc1NC(=S)NC(=O)c1cccc2ccccc12	–	–	–	?	?	–
Cn1cc([C@@H]2C[C@H]3CN(Cc4cccc(Cl)c4)C(=O)[C@]34CCCN24)c(-c2ccccc2)n1	–	–	–	?	?	-80
CCN(CC(=O)NCc1cccs1)C(=O)C(c1ccccc1)c1ccccc1	–	–	–	?	–	–
CCOC(=O)Nc1ccc(C(=O)/C=C/c2ccccc2)cc1	?	–	?	5.17µM	2.59µM	-88.3
Cc1ccccc1NC(=O)c1sc2nc(N3CCOCC3)c3c(c2c1N)CC(C)(C)OC3	·	·	·	–	?	·
CSc1ccc(/C=C/C(=O)c2c(O)cc(C)oc2=O)cc1	–	–	–	–	?	–
COc1ccc(OC)c(NC(=O)Cc2csc(NC(=O)Nc3ccccc3OC)n2)c1	–	–	–	?	21µM	–
Cc1ccc(NC(=O)c2ccc(-n3c(C)nnc3C)cc2)cc1F	·	·	·	–	–	·
N#Cc1ccc(Nc2nc(NCc3ccccc3)nc3ccsc23)cc1	?	·	–	6.5µM	1.8µM	–
Nc1c(C(=O)N2CCCCC2)sc2nc3c(cc12)CCCC3	–	–	–	–	?	–
Cc1cc(C)c(NC(=O)CCn2c(=O)c3cccn3c3ccccc32)c(C)c1	·	·	·	?	16.4µM	·
CCOc1ccccc1C(=O)NC(C(=O)Nc1ccccc1N1CCOCC1)C(C)C (stereo not drawn)	–[9.24 µM]	·	–	?	?	–
Cc1ccc(NC(=O)C2C3CCC(O3)C2C(=O)O)cc1Cl (stereo not drawn)	–	?	?	–	–	–
S=C(NCc1ccco1)N/N=C/c1ccc(Cl)cc1	–	–	–	?	20.6µM	?
O=C(NCC1CCOCC1)C1Cc2c(-c3ccccc3Oc3ccccc3)ccnc2O1 (stereo not drawn)	?	·	–	?	?	–
CC1(C(=O)NCc2cccs2)Cc2c(-c3ccc4c(c3)OCO4)ccnc2O1 (stereo not drawn)	?	·	?	1.3µM	2.31µM	–
